Experimental findings from PubChem BioAssay are described below.

Each structure is given as a SMILES string. Active and inactive are the calls of the source.

Test [1] in a line: binders of probe aFSTL3 on microarray, primary screen, stem cell growth factor project, biochemical, small-molecule microarray, fluorescence 635/667 (AID 1064).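 Further: measures binding of the biotinylated anti-FSTL3 antibody to printed compounds.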 The settings on record: higher = more signal.
Test [2] in a line: binders from COS7 lysate, DM2A8 probe, primary screen, torsin A project, cell lysate, small-molecule microarray, fluorescence 635/667 (AID 1065). The settings on record: higher = more signal, COS7 lysate expressing mutant human TOR1A.
The nature of test [3]: binders of probe aFGF2 on microarray, primary screen, stem cell growth factor project, biochemical, small-molecule microarray, fluorescence 635/667 (AID 1067).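 Further: measures binding of biotinylated aFGF2 protein to printed compounds on slides; z-score merges feature fluorescence and signal-to-noise across triplicate slides.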 The settings on record: higher = more signal.
Test [4] is described as follows: binders of probe aFGF10 on microarray, primary screen, stem cell growth factor project, biochemical, small-molecule microarray, fluorescence 635/667 (AID 1071).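 Further: score merges 667 nm spot intensity and signal to noise from triplicate slides.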 The settings on record: higher = more signal.
The target of test [5] is Neurogenic locus notch homolog protein 2 (Homo sapiens) (UniProt Q04721). Description: Notch2 binders on small-molecule microarrays, primary screen, biochemical, small-molecule microarray, 635 nm fluorescence, stem cell growth factors (AID 1073). The settings on record: Notch2 binding, higher = more signal.
Sequence of Neurogenic locus notch homolog protein 2 (Homo sapiens) (Q04721 whole entry, looked up, canonical isoform): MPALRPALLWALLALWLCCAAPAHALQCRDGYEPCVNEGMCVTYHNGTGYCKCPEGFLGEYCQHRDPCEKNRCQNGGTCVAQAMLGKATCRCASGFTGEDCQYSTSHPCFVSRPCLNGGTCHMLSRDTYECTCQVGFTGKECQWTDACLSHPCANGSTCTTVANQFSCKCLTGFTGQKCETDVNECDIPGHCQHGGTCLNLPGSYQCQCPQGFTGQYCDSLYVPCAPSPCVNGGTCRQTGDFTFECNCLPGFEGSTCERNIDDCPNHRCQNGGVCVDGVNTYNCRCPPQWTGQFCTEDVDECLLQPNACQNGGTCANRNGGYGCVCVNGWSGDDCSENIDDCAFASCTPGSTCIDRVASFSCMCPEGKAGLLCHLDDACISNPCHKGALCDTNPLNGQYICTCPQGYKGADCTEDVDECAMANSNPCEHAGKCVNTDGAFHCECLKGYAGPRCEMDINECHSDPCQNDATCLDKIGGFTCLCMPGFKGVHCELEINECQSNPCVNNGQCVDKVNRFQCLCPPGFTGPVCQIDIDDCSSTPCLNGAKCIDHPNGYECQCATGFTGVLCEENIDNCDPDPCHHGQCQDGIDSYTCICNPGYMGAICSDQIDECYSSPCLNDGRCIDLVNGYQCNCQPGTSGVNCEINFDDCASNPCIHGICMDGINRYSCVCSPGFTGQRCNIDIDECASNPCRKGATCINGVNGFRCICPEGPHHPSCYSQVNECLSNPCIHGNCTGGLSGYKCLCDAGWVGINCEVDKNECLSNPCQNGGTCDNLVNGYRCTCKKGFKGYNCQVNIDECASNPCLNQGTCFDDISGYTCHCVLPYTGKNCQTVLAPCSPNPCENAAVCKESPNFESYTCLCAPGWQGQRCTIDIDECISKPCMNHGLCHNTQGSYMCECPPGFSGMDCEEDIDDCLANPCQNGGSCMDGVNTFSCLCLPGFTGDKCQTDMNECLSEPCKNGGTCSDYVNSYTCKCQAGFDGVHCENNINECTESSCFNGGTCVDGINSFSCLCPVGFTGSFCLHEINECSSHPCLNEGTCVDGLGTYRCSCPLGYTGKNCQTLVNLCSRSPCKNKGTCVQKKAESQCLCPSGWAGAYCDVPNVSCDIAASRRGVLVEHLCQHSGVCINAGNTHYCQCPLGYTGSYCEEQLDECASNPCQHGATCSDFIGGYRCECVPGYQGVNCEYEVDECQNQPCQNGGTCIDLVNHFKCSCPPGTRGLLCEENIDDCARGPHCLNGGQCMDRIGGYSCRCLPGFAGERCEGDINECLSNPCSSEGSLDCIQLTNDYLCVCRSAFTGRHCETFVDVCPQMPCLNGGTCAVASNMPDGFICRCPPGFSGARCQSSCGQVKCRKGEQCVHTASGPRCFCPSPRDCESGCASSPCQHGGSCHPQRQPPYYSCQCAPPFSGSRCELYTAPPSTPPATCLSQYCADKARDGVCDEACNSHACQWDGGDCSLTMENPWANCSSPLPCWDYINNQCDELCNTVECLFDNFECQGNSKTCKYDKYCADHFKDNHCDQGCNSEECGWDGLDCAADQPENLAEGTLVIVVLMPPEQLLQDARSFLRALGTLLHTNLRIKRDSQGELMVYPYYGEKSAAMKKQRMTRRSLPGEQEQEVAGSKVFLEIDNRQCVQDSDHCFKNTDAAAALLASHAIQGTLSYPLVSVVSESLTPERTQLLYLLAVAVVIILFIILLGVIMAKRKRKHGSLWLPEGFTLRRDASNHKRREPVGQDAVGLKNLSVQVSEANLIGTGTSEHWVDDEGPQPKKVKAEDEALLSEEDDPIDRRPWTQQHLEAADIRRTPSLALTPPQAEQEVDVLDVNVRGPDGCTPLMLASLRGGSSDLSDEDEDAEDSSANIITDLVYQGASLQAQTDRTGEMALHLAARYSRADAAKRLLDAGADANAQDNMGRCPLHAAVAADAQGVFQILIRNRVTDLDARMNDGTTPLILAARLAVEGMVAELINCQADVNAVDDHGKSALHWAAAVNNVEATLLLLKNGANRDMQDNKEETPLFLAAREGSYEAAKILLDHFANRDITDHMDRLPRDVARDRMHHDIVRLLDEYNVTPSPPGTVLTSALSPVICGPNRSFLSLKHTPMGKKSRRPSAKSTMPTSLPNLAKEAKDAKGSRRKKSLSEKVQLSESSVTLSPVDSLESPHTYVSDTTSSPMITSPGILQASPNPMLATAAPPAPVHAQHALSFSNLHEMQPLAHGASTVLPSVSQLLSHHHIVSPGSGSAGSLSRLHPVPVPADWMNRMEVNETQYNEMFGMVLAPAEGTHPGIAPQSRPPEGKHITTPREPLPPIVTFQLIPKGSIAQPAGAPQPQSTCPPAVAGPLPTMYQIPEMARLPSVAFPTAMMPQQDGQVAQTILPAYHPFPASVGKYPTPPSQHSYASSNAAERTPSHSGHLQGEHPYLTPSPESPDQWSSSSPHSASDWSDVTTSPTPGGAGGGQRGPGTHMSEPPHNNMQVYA
Test [6] addresses Pro-neuregulin-1, membrane-bound isoform (Homo sapiens) (UniProt Q02297). Description: NRG1 binders on small-molecule microarrays, primary screen, psychiatric disease protein project, biochemical, small-molecule microarray, fluorescence 635/667 (AID 1075).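 Further: score combines 667 nm spot fluorescence with signal to noise.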 The settings on record: NRG1 binding, 635 nm fluorescence, higher = more signal.
The subject of test [7] is Neuregulin-1 EGF-like domain. The test is described as follows: binders of neuregulin-1 EGF-like domain, primary screen, biochemical, small-molecule microarray, 635 nm fluorescence (AID 1081).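 Further: binding of the protein to compounds printed on small-molecule microarray slides.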 The settings on record: small-molecule microarray binding, higher = more signal.
The nature of test [8]: FRG1 promoter luciferase signal modulators, primary screen, FRG1 inhibition for FSHD, cell-based, C2C12 myotubes, firefly/Renilla luciferase, luminescence (AID 1084). The settings on record: higher = more signal, called active from +8 up or from −8 down.
Test [9] is described as follows: binders of probe aFST on microarray, primary screen, stem cell growth factor project, biochemical, small-molecule microarray, fluorescence 635/667 (AID 1086).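 Further: score merges 667 nm fluorescence with signal-to-noise of each printed compound spot.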 The settings on record: higher = more signal.
The nature of test [10]: binders of probe aHhip on microarray, primary screen, stem cell growth factor project, biochemical, small-molecule microarray, fluorescence 635/667 (AID 1087).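 Further: score merges spot fluorescence at 667nm with spot signal to noise ratio.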 The settings on record: higher = more signal.

Sequence of Pro-neuregulin-1, membrane-bound isoform (Homo sapiens) (Q02297 whole entry, looked up, the tested form may be a part, canonical isoform): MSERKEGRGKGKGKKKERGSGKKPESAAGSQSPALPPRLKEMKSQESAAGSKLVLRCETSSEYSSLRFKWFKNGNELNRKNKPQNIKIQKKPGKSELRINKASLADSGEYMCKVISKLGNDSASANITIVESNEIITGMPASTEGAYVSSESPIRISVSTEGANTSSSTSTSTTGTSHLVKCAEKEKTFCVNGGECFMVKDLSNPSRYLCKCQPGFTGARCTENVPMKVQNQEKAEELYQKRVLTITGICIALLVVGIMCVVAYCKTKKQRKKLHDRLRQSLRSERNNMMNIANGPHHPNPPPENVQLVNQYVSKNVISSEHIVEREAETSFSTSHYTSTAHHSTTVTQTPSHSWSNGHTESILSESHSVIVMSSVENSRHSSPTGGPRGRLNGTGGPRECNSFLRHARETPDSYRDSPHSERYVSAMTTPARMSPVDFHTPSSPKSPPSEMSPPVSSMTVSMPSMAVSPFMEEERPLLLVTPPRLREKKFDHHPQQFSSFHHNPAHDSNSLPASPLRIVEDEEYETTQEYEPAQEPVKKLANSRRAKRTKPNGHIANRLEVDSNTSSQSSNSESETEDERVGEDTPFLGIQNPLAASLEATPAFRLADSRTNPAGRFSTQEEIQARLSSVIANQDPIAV

For the molecule `COC(=O)c1ccc([C@H](NC(=O)c2ccco2)[C@]2(C)C[C@H]2C2CCCCC2)cc1`, the composite z-score in test [1] was 0.685; in [2], -0.462; in test [3], -0.0301; in [4], -0.11; in test [5] it was 0.329; in test [6], 1.12. For the same molecule, the composite z-score in [7] is -0.808; in test [9], 0.488; in test [10], 2.5. In addition, the z-score in test [8] is -0.622 (inactive).

As to `CC1CC/C=C\[C@H]2OC34C=CCN(c5ccc(Cl)cc5)C(=O)[C@H]3N(CCCCCO)C(=O)[C@]4(C)C2C(=O)O1` (stereo not given in full), the composite z-score is 0.124 in test [1]; -0.673 in test [2]; -0.16 in [3]; -1.26 in test [4]; -1.01 in test [5]; 0.332 in test [6]. Also, the figures for the composite z-score in test [7], in test [9] and in [10] were 0.429, -0.999 and -0.0994, respectively. Besides, the z-score in test [8] is 0.581 (inactive).

`CN(C)CCCNC(=O)[C@@]1(C)c2ccccc2C(=O)N(Cc2ccccc2)[C@H]1c1ccc(CO)cc1`: the composite z-score was 1.2 in [1]; -0.333 in [2]; -0.116 in test [3]; -0.305 in [4]; -0.675 in [5]; 1.62 in test [6]. In addition, the composite z-score is 0.562 in test [7], -0.0584 in test [9] and -0.0074 in [10]. Also, in [8], the z-score is -0.839 (inactive).

On to `COCCOC(=O)N1C(=O)[C@@]2(c3cc(C#CCCO)ccc31)[C@H](C(=O)Nc1nc3ccccc3s1)[C@H]1C(=O)O[C@H](c3ccccc3)[C@H](c3ccccc3)N1[C@@H]2c1ccccc1OCCO`, for which the composite z-score was -0.224 in [1]; 0.53 in test [2]; 0.0293 in [3]; 0.802 in [4]; 1.29 in [5]; 0.95 in [6]. Also, the composite z-score in [7] came to 1.32; in test [9] it was 0.745; in [10], 0.153. The z-score in test [8] was 1.23 (inactive).

For `C=CC1c2cc(O)c(OC)cc2CCN1Cc1cc2c(cc1Br)OCO2` (stereo not given), the composite z-score was 1.54 in [1]; 1.07 in test [2]; -0.101 in test [3]; -0.15 in test [4]; -0.322 in test [5]; 1.19 in test [6]. Also, the composite z-score in test [7] is 1.22; in [9] it was 0.221; in [10], -0.132. The z-score in test [8] is -0.454 (inactive).

Regarding `O=C1c2ccccc2[C@](Cc2ccccc2I)(C(=O)NCC(F)(F)F)[C@H](c2ccc(CO)cc2)N1C1CCCCC1`, the composite z-score in [1] was -0.0894; in test [2] it was -0.089; in test [3], 0.0772; in test [4] it was 0.94; in test [5] it was 1.14; in [6] it was 1.76. Besides, the composite z-score in test [7] is 0.985; in [9], 0.593; in test [10], -0.134. In test [8], the z-score is -0.85 (inactive).

As to `O=C1N(Cc2ccccc2)c2ccccc2[C@@H]2OC(c3ccc(OCCCO)cc3)=N[C@]12Cc1ccccc1`, the composite z-score was 0.677 in test [1]; -0.603 in [2]; 0.06 in [3]; 0.569 in [4]; 0.848 in test [5]; -0.329 in test [6]. Also, the composite z-score in [7] is 1.19; in [9], 0.191; in test [10] it was 0.113. Further, the z-score in [8] is -2.82 (inactive).

On to `C=C(COC)/C(=C/C[C@H](OC(C)=O)c1ccc(OCCO)cc1)c1cc(C(=O)OC)ccc1OC`, for which the composite z-score was -0.391 in [1]; 1.91 in [2]; -0.1 in [3]; 1.03 in [4]; 0.277 in [5]; 0.697 in [6]. Moreover, the composite z-score was 1.24 in [7], 0.0308 in [9] and -0.476 in test [10]. Further, the z-score in test [8] was -0.658 (inactive).

Take `O=C1O[C@@H](c2ccccc2)[C@@H](c2ccccc2)N2[C@@H](c3ccc(O)cc3)[C@]3(C(=O)Nc4ccc(C#CC5(O)CCCCCC5)cc43)[C@@H](C(=O)NC[C@H](O)c3ccccc3)[C@H]12`: the composite z-score is 0.107 in test [1]; -0.363 in test [2]; -0.0255 in test [3]; 0.753 in [4]; -0.226 in test [5]; 1.02 in test [6]. For the same molecule, the composite z-score in test [7] was 0.538; in [9] it was -0.405; in test [10], -0.236. Besides, the z-score in test [8] is 0.106 (inactive).

With `COCCOC(=O)N1C(=O)[C@@]2(c3cc(C#Cc4ccc(OC)cc4)ccc31)[C@H](c1ccccc1OCCO)N1[C@H](c3ccccc3)[C@H](c3ccccc3)OC(=O)[C@H]1[C@@H]2C(=O)N1CCCCCCC1`, the composite z-score in test [1] was 3.55; in test [2], 1.2; in [3], 0.903; in test [4] it was 0.573; in test [5], 1.3; in test [6] it was 1.7. Moreover, the composite z-score in [7] worked out at 0.961; in test [9] it was 3.39; in test [10] it was 1.47. For the same molecule, in test [8], the z-score was -0.633 (inactive).

`C=CCC(OC(C)=O)[C@@H]1[C@@H](N(Cc2ccc(-c3cccc(C(F)(F)F)c3)o2)C(=O)c2ccc(-c3ccccc3)cc2)c2cc(OCCCO)ccc2N1C(=O)c1ccc2ccccc2n1` (stereo not given in full): the composite z-score in test [1] is -0.0375; in test [2], -0.246; in test [3], -0.0266; in test [4], 0.306; in test [5], 0.0588; in test [6], 0.0617. The composite z-score in test [7] was -0.385; in [9], 0.77; in test [10], -0.0237. Moreover, the z-score in [8] is -0.379 (inactive).

`C=CCOC(=O)[C@H]1[C@@H]2C(=O)O[C@@H](c3ccccc3)[C@@H](c3ccccc3)N2[C@@H](c2ccc(OCCOC(=O)[C@H]3C[C@H]4C(=O)N[C@@H](CCCCNC(C)=O)C(=O)N4[C@H]3c3ccc(O)cc3)cc2)[C@]12C(=O)Nc1ccccc12`: the composite z-score in test [1] was -0.0493; in [2] it was 0.498; in [3], -0.0736; in test [4] it was 0.0817; in test [5], 0.307; in test [6], 0.285. The composite z-score in test [7] is 0.999; in [9] it was 0.352; in [10], -0.0994. Further, the z-score in test [8] is -1.15 (inactive).

Regarding `NCCCCCNC(=O)[C@@H]1C[C@@H]2C(=O)NCC(=O)N2[C@@H]1c1cccc(OCCO)c1`, the composite z-score in [1] is -0.144; in test [2], 0.45; in test [3], 0.108; in [4], 0.773; in test [5], 0.756; in test [6] it was 0.889. The composite z-score in test [7] was found to be 1.34; in test [9], 0.417; in test [10], 0.151. For the same molecule, the z-score in test [8] is 0.0981 (inactive).

Take `CC(C)C[C@@H]1NC(=O)[C@@H]2C[C@H](C(=O)NCCCCCN)[C@H](c3ccc(O)cc3)N2C1=O`: the composite z-score in test [1] was 0.347; in test [2] it was 0.174; in test [3], -0.0909; in test [4], 0.335; in test [5], 0.727; in test [6] it was 1.26. The composite z-score came to 1.3 in test [7], 0.371 in test [9] and 0.0854 in [10]. Further, the z-score in [8] was -0.375 (inactive).

Take `CCCCC(=C=CC[C@@H](O)c1ccccc1OCCO)C[C@@H](O)COCc1ccccc1`: the composite z-score is -0.0745 in test [1]; 0.0282 in test [2]; -0.101 in test [3]; -0.333 in test [4]; -0.768 in [5]; 0.852 in test [6]. The composite z-score in test [7] is 0.115; in test [9] it was -0.462; in test [10], -0.201. Also, the z-score in test [8] was -2.9 (inactive).

As for `COC(=O)[C@@]1(Cc2ccccc2)[C@H]2c3cc(C(=O)N(C)C)n(CCc4ccc(O)c(OC)c4)c3C[C@H]2CN1C(=O)c1ccccc1`, the composite z-score was found to be 0.514 in test [1]; 0.283 in [2]; 0.356 in test [3]; 0.557 in [4]; 0.749 in [5]; 0.258 in test [6]. Also, the composite z-score in [7] turned out to be 0.781; in test [9], 1.34; in test [10] it was 2.09. In addition, in test [8], the z-score is 0.96 (inactive).
